PubChem BioAssay AID1159580 (chemical genetic matrix, 2015)
Several values for one entry are separate records, joined by “and”; a condition that tells them apart may be missing. Identical values can stand only once. In all, about 5,500 compounds went through this assay and about 2,000 (36%) were called active. Another 18% or so got no clear call; they are omitted. Cut-off read from the data, not from the text of the source: active = normalized growth mostly below about 0.91 (no sharp cut-off); inconclusive = no clear call, values can overlap the other calls; inactive = mostly above about 0.92. The list shows a part of the results.

Experiment: chemical genetic growth profiling, strain panel (AID 1159580);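 note: tested at 20 µM; growth read once vehicle control cultures reached saturation at 30 °C; 1 = growth at the plate median or of vehicle wells; lower values mean less growth of the strain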
Conditions: growth OD

Measured: normalized growth

CNC(=O)Oc1ccc2c(c1)C1(C)CCN(C)C1N2C (centres undefined)
inactive: S. cerevisiae deletion strains, locus YAL013W, strain DEP1, hits give low values 0.999 | S. cerevisiae deletion strains, locus YAL040C, strain CLN3, hits give low values 0.99 | S. cerevisiae deletion strains, locus YBR021W, strain FUR4, hits give low values 1.04 and 1.03 | S. cerevisiae deletion strains, locus YBR229C, strain ROT2, hits give low values 1 and 1.01 | S. cerevisiae deletion strains, locus YCL029C, strain bik1, hits give low values 0.991 and 1.01 | S. cerevisiae deletion strains, locus YCL061C, strain MRC1 (second series), hits give low values 0.978 | S. cerevisiae deletion strains, locus YDL035C, strain GPR1, hits give low values 1.01 and 1 | S. cerevisiae deletion strains, locus YDL074C, strain BRE1, hits give low values 1.01 and 1 | S. cerevisiae deletion strains, locus YDL101C, strain DUN1, hits give low values 0.994 and 0.998 | S. cerevisiae deletion strains, locus YDL134C, strain PPH21, hits give low values 1.06 and 1 | S. cerevisiae deletion strains, locus YDL185W, strain tfp1, hits give low values 0.966 and 1.01 | S. cerevisiae deletion strains, locus YDL192W, strain arf1, hits give low values 1.02 and 1.01 | S. cerevisiae deletion strains, locus YDR101C, strain arx1, hits give low values 0.98 and 1.01 | S. cerevisiae deletion strains, locus YDR150W, strain NUM1, hits give low values 1.01 | S. cerevisiae deletion strains, locus YDR162C, strain NBP2, hits give low values 1.01 and 0.986 | S. cerevisiae deletion strains, locus YDR318W, strain mcm21, hits give low values 1.02 and 1.01 | S. cerevisiae deletion strains, locus YDR363W, strain ESC2, hits give low values 0.964 | S. cerevisiae deletion strains, locus YDR388W, hits give low values 0.994 and 1.01 | S. cerevisiae deletion strains, locus YDR502C, strain sam2, hits give low values 0.993 and 0.995 | S. cerevisiae deletion strains, locus YEL061C, strain CIN8, hits give low values 1 and 1.01 | S. cerevisiae deletion strains, locus YER002W, strain NOP16, hits give low values 0.993 | S. cerevisiae deletion strains, locus YER110C, hits give low values 0.972 and 1.02 | S. cerevisiae deletion strains, locus YER155C, strain BEM2, hits give low values 0.995 and 1.01 | S. cerevisiae deletion strains, locus YER167W, strain BCK2, hits give low values 0.996 and 1.02 | S. cerevisiae deletion strains, locus YGL078C, strain dbp3, hits give low values 1.01 | S. cerevisiae deletion strains, locus YGL086W, strain mad1, hits give low values 0.957 and 1.01 | S. cerevisiae deletion strains, locus YGL248W, strain PDE1, hits give low values 1.02 and 1.01 | S. cerevisiae deletion strains, locus YGR078C, strain PAC10, hits give low values 1 and 0.991 | S. cerevisiae deletion strains, locus YGR135W, strain pre9, hits give low values 1.04 and 0.982 | S. cerevisiae deletion strains, locus YGR229C, strain SMI1, hits give low values 0.977 | S. cerevisiae deletion strains, locus YGR252W, strain gcn5, hits give low values 1.2 and 0.984 | S. cerevisiae deletion strains, locus YHR030C, strain SLT2, hits give low values 0.998 and 1.01 | S. cerevisiae deletion strains, locus YHR079C, strain IRE1 (second series), hits give low values 0.976 and 1.02 | S. cerevisiae deletion strains, locus YHR094C, strain hxt1, hits give low values 0.991 and 1.01 | S. cerevisiae deletion strains, locus YHR129C, strain ARP1, hits give low values 1 and 1.02 | S. cerevisiae deletion strains, locus YHR200W, strain rpn10, hits give low values 0.995 and 1.01 | S. cerevisiae deletion strains, locus YIL066C, strain RNR3, hits give low values 1 and 1.01 | S. cerevisiae deletion strains, locus YIL073C, strain SPO22, hits give low values 0.935 and 1.03 | S. cerevisiae deletion strains, locus YIL125W, strain kgd1, hits give low values 0.995 and 1.02 | S. cerevisiae deletion strains, locus YIR030C, strain dcg1, hits give low values 1 and 1.02 | S. cerevisiae deletion strains, locus YJL095W, strain BCK1, hits give low values 1.06 and 1.02 | S. cerevisiae deletion strains, locus YJL134W, strain LCB3, hits give low values 0.997 and 1 | S. cerevisiae deletion strains, locus YJL168C, strain set2, hits give low values 0.983 and 1.01 | S. cerevisiae deletion strains, locus YJL187C, strain SWE1 (second series), hits give low values 1.01 and 1 | S. cerevisiae deletion strains, locus YJR043C, strain POL32, hits give low values 1.02 and 1.04 | S. cerevisiae deletion strains, locus YJR075W, strain HOC1, hits give low values 0.98 and 0.984 and 0.995 | S. cerevisiae deletion strains, locus YKL009W, strain mrt4, hits give low values 1.02 and 1.04 | S. cerevisiae deletion strains, locus YKL068W, hits give low values 0.976 and 1 | S. cerevisiae deletion strains, locus YKL085W, strain MDH1 (second series), hits give low values 0.98 and 1.02 | S. cerevisiae deletion strains, locus YKL085W, strain MDH1, hits give low values 0.98 and 1.02 | S. cerevisiae deletion strains, locus YKL190W, strain CNB1, hits give low values 1.01 | S. cerevisiae deletion strains, locus YKR001C, strain vps1, hits give low values 1 and 1.02 | S. cerevisiae deletion strains, locus YLR039C, strain RIC1, hits give low values 1.11 and 1.07 | S. cerevisiae deletion strains, locus YLR058C, strain SHM2, hits give low values 1.02 and 1.01 | S. cerevisiae deletion strains, locus YLR102C, strain apc9, hits give low values 0.974 and 1.02 | S. cerevisiae deletion strains, locus YLR262C, strain YPT6, hits give low values 1.14 and 1.01 | S. cerevisiae deletion strains, locus YLR268W, strain sec22, hits give low values 0.995 and 0.998 | S. cerevisiae deletion strains, locus YLR330W, strain CHS5, hits give low values 1 and 1.01 | S. cerevisiae deletion strains, locus YLR342W, strain FKS1 (second series), hits give low values 1.03 and 1.05 | S. cerevisiae deletion strains, locus YLR371W, strain rom2, hits give low values 0.979 and 1.02 | S. cerevisiae deletion strains, locus YLR418C, strain cdc73, hits give low values 1 and 0.92 | S. cerevisiae deletion strains, locus YML016C, strain PPZ1, hits give low values 0.99 and 1.01 | S. cerevisiae deletion strains, locus YML032C, strain rad52, hits give low values 1.04 and 1.02 | S. cerevisiae deletion strains, locus YML124C, strain tub3, hits give low values 0.992 and 1 | S. cerevisiae deletion strains, locus YMR078C, strain ctf18, hits give low values 0.981 and 1.02 | S. cerevisiae deletion strains, locus YMR223W, strain ubp8, hits give low values 1.03 and 1.02 | S. cerevisiae deletion strains, locus YMR263W, strain SAP30, hits give low values 0.983 and 0.988 | S. cerevisiae deletion strains, locus YMR307W, strain GAS1, hits give low values 1 and 1.24 and 1.1 | S. cerevisiae deletion strains, locus YNL067W, strain RPL9B, hits give low values 0.993 and 1 | S. cerevisiae deletion strains, locus YNL128W, strain TEP1, hits give low values 0.977 and 0.975 | S. cerevisiae deletion strains, locus YNL153C, strain GIM3, hits give low values 1 | S. cerevisiae deletion strains, locus YNL175C, strain NOP13, hits give low values 1.01 | S. cerevisiae deletion strains, locus YNL197C, strain WHI3, hits give low values 1 | S. cerevisiae deletion strains, locus YNL224C, strain SQS1, hits give low values 0.999 | S. cerevisiae deletion strains, locus YNL233W, strain BNI4, hits give low values 0.999 and 0.995 | S. cerevisiae deletion strains, locus YNL250W, strain rad50, hits give low values 0.94 and 1.02 | S. cerevisiae deletion strains, locus YNL271C, strain bni1, hits give low values 0.994 and 1.02 | S. cerevisiae deletion strains, locus YNL298W, strain CLA4, hits give low values 0.993 and 1.02 | S. cerevisiae deletion strains, locus YNL307C, strain MCK1, hits give low values 0.989 and 1.01 | S. cerevisiae deletion strains, locus YNL322C, strain KRE1, hits give low values 0.961 and 0.998 and 1.01 | S. cerevisiae deletion strains, locus YNR052C, strain pop2, hits give low values 1.01 and 1.02 | S. cerevisiae deletion strains, locus YOL006C, strain TOP1, hits give low values 0.949 and 0.93 | S. cerevisiae deletion strains, locus YOL012C, strain htz1 1.18 and 1.01 | S. cerevisiae deletion strains, locus YOL147C, strain pex11, hits give low values 0.995 and 1.01 | S. cerevisiae deletion strains, locus YOR061W, strain CKA2, hits give low values 1 and 1.01 | S. cerevisiae deletion strains, locus YOR069W, strain VPS5, hits give low values 0.996 and 1.01 | S. cerevisiae deletion strains, locus YOR083W, strain WHI5 (second series), hits give low values 1.01 | S. cerevisiae deletion strains, locus YOR136W, strain idh2, hits give low values 0.979 and 1.01 | S. cerevisiae deletion strains, locus YOR144C, strain elg1, hits give low values 1 and 1.01 | S. cerevisiae deletion strains, locus YOR184W, strain ser1, hits give low values 1.05 and 1.06 | S. cerevisiae deletion strains, locus YOR316C, strain cot1, hits give low values 0.988 and 1.02 | S. cerevisiae deletion strains, locus YPL055C, strain LGE1, hits give low values 0.987 | S. cerevisiae deletion strains, locus YPL241C, strain CIN2, hits give low values 1.01 | S. cerevisiae deletion strains, locus YPR119W, strain clb2, hits give low values 0.984 and 1.01 | S. cerevisiae deletion strains, locus YPR141C, strain kar3, hits give low values 0.981 and 1.02 | S. cerevisiae deletion strains, locus YPR163C, strain tif3, hits give low values 0.992 and 1.01 | S. cerevisiae deletion strains, locus YPR167C, strain met16, hits give low values 0.999 and 1.02 | S. cerevisiae deletion strains, strain wtn01, hits give low values 0.962 and 1 | S. cerevisiae strains, strain wild type, hits give low values 1.01
